This is a sample that favours compounds with a hit; in the whole collection about 12% have one here.
JMJD2A Tudor inh: inhibitors of human JMJD2A Tudor domain; Potency, µM (titrated, usually from 114 µM), most hits filed as inhibitors; actives 4.4% (n = 390,000); AlphaScreen JMJD2A-Tudor / H3K4me3 peptide binding; AID 504339; O75164; also: nearly all actives have a fitted effect of over 50% in size
Target sequence (O75164 whole entry, looked up, the tested form may be a part): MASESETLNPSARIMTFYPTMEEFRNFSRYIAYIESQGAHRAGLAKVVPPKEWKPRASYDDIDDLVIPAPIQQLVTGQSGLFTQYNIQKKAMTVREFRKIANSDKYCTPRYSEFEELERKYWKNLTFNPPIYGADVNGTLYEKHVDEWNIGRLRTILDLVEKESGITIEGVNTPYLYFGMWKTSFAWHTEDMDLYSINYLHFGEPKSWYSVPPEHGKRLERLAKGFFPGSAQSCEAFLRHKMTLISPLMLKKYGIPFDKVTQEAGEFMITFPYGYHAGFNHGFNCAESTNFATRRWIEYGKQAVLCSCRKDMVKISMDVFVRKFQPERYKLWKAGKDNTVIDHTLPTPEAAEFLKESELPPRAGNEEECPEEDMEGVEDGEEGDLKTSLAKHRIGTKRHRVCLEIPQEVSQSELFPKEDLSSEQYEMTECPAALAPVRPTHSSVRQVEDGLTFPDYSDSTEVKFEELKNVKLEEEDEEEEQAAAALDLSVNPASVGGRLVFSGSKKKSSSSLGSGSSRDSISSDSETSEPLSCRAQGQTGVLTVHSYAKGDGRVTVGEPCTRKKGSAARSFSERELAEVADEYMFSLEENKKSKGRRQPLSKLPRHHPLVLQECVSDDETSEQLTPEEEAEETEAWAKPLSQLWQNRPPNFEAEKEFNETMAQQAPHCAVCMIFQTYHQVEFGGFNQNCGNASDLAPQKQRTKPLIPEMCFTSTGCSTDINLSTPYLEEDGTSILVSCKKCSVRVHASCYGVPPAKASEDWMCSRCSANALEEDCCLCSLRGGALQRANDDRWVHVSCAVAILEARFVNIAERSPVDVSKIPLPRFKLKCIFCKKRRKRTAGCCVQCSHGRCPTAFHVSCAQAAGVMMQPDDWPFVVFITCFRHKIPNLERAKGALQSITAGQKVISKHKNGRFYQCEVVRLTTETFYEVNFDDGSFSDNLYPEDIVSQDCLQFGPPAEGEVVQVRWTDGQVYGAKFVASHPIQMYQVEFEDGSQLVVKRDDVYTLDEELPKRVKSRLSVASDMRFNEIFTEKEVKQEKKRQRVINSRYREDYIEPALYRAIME
Sfp inh: Sfp phosphopantetheinyl transferase inhibition | Q9F4F7 | Biochemical Sfp PPTase activity, qHTS | Potency, µM, hits mostly inhibitors | actives 3.5% (n = 310,000);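 also: the enzyme is Sfp with the accession as filed and its product quenches rhodamine fluorescence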
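Sfp 15 nM + cpd, 15 min RT; start w/ rhodamine-CoA 5 uM, BHQ-2-YbbR 12.5 uM (final); 50 mM Hepes pH 7.6, 10 mM MgCl2, 0.01% NP-40, 0.01% BSA; read 525/598 nm at 0 and 30 min.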
BAZ2B block: blocks human BAZ2B; Potency, µM (top dose mostly 114 µM), actives largely listed as inhibitors; actives 4.4% (n = 360,000); AlphaScreen BAZ2B-H3K14Ac peptide displacement; also: nearly all actives have a fitted effect of over 60% in size
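Multi-concentration screen (max 110 uM) measuring displacement of acetylated histone H3 peptide from BAZ2B by AlphaScreen, using 50 nM protein, 50 nM peptide and 10 ug/mL streptavidin donor plus Ni-chelate acceptor beads.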
G9a block: blocks human histone lysine methyltransferase G9a. Q96KQ7. G9a H3K9 monomethylation, AlphaScreen, 2 h. Potency, µM (doses to about 102 µM), hits mostly inhibitors. actives 8.8% (n = 350,000). AID 504332; also: nearly all actives have a fitted effect of over 75% in size
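Signal arises when biotinylated H3K9 peptide, once monomethylated, bridges streptavidin donor and antibody-captured acceptor beads. Enzyme at 20 nM was preincubated 15 min with test compounds; peptide 500 nM and SAM 20 uM then reacted for 2 h.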
HP1b chromo inh: inhibitors of HP1-beta chromodomain binding to methylated histone tails | AlphaScreen HP1-beta / biotin-H3K9me3 peptide binding | P83916 | Potency, µM (doses to about 114 µM), actives largely listed as inhibitors | actives 0.56% (n = 390,000); also: nearly all actives have a fitted effect of over 70% in size
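AlphaScreen: HP1-beta (50 nM) preformed 30 min with biotin-H3(1-18)K9me3 peptide (50 nM) in PBS pH 7.4, 0.01% Tween-20. Compound added for 30 min at RT, then streptavidin donor/nickel chelate acceptor beads (10 ug/mL) for 30 min.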
L3MBTL1 inh: blocks human L3MBTL1 | Q9Y468 | AlphaScreen L3MBTL1–H3K9me1 peptide binding | Potency, µM (series often up to 57.1 µM), usual class: inhibitors | actives 0.66% (n = 230,000) | AID 485360; also: nearly all actives have a fitted effect of over 60% in size
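Displacement of a biotinylated histone H3(1-15) peptide monomethylated at Lys9 (75 nM) from L3MBTL1 (50 nM) was measured by AlphaScreen after a 30 min room-temperature compound incubation; cefsulodin titration served as intraplate control.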
A number is an active result; – = inactive; ? = inconclusive; · = not tested or not shown; [ ] = dose if it differs, or a comment. Calls follow the shape of the dose curve; as a rule, active = well fitted curve in the direction sought with a large enough effect; inconclusive = small, poorly fitted or top-dose-only effect, or another doubt; inactive = no such curve, though single readings can be large; an effect the other way counts as inactive or inconclusive.

SMILES	JMJD2A Tudor inh	Sfp inh	BAZ2B block	G9a block	HP1b chromo inh	L3MBTL1 inh
c1cncc(CSc2ccc(-c3cccnc3)nn2)c1	–	–	–	–	–	·
COc1ccc(CNc2nc(-c3ccc(N(C)C)cc3)nc3ccccc23)c(OC)c1	·	18µM	·	–[0.501 µM]	·	·
COc1ccc(/C=C/c2nc(C#N)c(N3CCCCC3)o2)cc1OC	–	·	?	–	–	·
Cc1cccc(N2CCN(c3nc4ccc(C(=O)c5ccccc5)cc4n4cnnc34)CC2C)c1 (stereo not given)	–	·	–	?	–	·
COc1ccc(OC)c(/C=C2\SC(N3CCCC(C)C3)=NC2=O)c1 (stereo not given)	–	?	–	28.2µM	–	·
O=C(NCC1CCCCC1)c1cccc(-c2ccc(O)cc2)c1	–	–	–	–	–	·
CN(C)c1ccc(C(=O)NCC2CCCO2)cc1 (stereo not given)	–	–	–	?	–	–
COc1ccc(CCNC(=O)CNS(=O)(=O)c2ccc(N(C)C)c([N+](=O)[O-])c2)cc1OC	–	–	–	?	–	·
COc1ccc(/C=N/NC(=O)c2ccncc2)cc1[N+](=O)[O-]	–	–	–	–	–	·
O=C(Oc1cc(=O)oc2c1c(=O)n1c3c(cccc23)CC1)c1ccccc1	?	–	50.1µM	·	–	–
CCCCOC(=O)c1ccc(NC(=O)Cc2coc3c(C)c(C)ccc23)cc1	–	·	–	–	–	·
CCOc1cc2c(cc1OCC)C(CC(=O)O)N(C(=O)Nc1ccc(Br)c(C)c1)CC2 (stereo not given)	–	·	–	?	–	·
Cc1ccc(C(=O)Nc2cc(-c3nc4ncccc4o3)ccc2C)c(C)c1	–	·	–	–	–	·
O=C(NCc1ccccc1)C1CCN(S(=O)(=O)c2ccc3c(c2)CCCN3C(=O)C2CCC2)CC1	–	·	–	–	–	·
COc1cc2c(C(=O)NCc3ccc(C)o3)cn(CC(C)C)c(=O)c2cc1OC	–	45µM	–	45µM	–	–
Cc1cc(C)c(S(=O)(=O)N2CCN(C(=O)N(C)C)CC2)c(C)c1	–	7.08µM	?	·	–	–
COc1ccc(/C=C\c2onc(C)c2S(=O)(=O)N2CCC(C(=O)Nc3cccc(OC)c3)CC2)cc1	–	·	·	–	–	·
CCCOc1ccc(/C(O)=C2\C(=O)C(=O)N(c3ccccn3)C2c2ccccc2F)cc1C (stereo not given)	?	–	–	79.4µM	–	·
O=c1oc2ccccc2nc1/C=C(\O)c1ccc(Br)cc1	–	56µM	–	·	–	·
COc1cc(-c2c(C(C)=O)c(C)nc3c2C(=O)c2ccccc2-3)cc(OC)c1OC	–	–	–	–	–	·
Cc1ccc(CC(=O)NCc2nc(-c3cccc(C)c3)no2)cc1	–	·	–	–	–	·
Cc1ccc(C)c(CNC(=O)c2cnc3sc(N4CCCC4)nn3c2=O)c1	–	·	–	–	–	·
C#CCOCCOCCOCCNc1nc(N2CCN(C(=O)[C@H]([C@@H](C)CC)n3cc(CCC(=O)O)nn3)CC2)nc(N2CCN(C(=O)[C@H](Cc3ccc(O)cc3)n3cc(CCO)nn3)CC2)n1	?	·	·	·	–	·
COc1cccc(C2=CC(c3ccccc3)n3ncnc3N2)c1 (stereo not given)	·	–	56µM	?	·	–
Cc1ccc(Sc2c(C)nn(C(C)(C)C)c2OC(=O)C(C)(C)C)cc1	–	·	–	–	–	·
SMILES	JMJD2A Tudor inh	Sfp inh	BAZ2B block	G9a block	HP1b chromo inh	L3MBTL1 inh
Cc1ccc(N2C(=O)CS/C2=C(\C(Cl)=C(Cl)Cl)[N+](=O)[O-])cc1	40µM	–	45µM	20µM	?	·
O=C1ON=C(c2ccccc2)/C1=C/c1ccc(-c2ccccc2[N+](=O)[O-])o1	28.2µM	?	22.4µM	7.08µM	50.1µM	?
CCc1ccc(CN2CCN(S(=O)(=O)Cc3ccccc3)CC2)cc1	0.79µM	–	18µM	?	–	·
CCOc1ccc(CN2CCC(=O)NC2=O)cc1	–	–	–	–	–	–
CCOC(=O)C1=C(C)NC(=O)C1CC(=O)Nc1ccccc1 (stereo not given)	·	79.4µM	–	3.55µM	·	–
O=C(O)c1ccccc1NS(=O)(=O)c1cccc(-n2sc3ccccc3c2=O)c1	1.4µM	2µM	4µM	1.3µM	–	·
Cc1cc(C(=O)Nc2nc(-c3ccccn3)cs2)ccc1[N+](=O)[O-]	–	–	28.2µM	39.8µM	–	·
